Screening data (PubChem BioAssay)
Rin1-Abl PPI inh: inhibitors of Rin1-Abl protein binding, primary screen, biochemical, TR-FRET; Tyrosine-protein kinase ABL1 (Homo sapiens) + Ras and Rab interactor 1 (Homo sapiens), …; inhibition, % at 7.35 µM; 360,000 compounds, 0.4% hits; AID 588664, 2011; in the data active = inhibition above about 5%, passing the limit was not always enough
Target sequence (P00519 whole entry, looked up): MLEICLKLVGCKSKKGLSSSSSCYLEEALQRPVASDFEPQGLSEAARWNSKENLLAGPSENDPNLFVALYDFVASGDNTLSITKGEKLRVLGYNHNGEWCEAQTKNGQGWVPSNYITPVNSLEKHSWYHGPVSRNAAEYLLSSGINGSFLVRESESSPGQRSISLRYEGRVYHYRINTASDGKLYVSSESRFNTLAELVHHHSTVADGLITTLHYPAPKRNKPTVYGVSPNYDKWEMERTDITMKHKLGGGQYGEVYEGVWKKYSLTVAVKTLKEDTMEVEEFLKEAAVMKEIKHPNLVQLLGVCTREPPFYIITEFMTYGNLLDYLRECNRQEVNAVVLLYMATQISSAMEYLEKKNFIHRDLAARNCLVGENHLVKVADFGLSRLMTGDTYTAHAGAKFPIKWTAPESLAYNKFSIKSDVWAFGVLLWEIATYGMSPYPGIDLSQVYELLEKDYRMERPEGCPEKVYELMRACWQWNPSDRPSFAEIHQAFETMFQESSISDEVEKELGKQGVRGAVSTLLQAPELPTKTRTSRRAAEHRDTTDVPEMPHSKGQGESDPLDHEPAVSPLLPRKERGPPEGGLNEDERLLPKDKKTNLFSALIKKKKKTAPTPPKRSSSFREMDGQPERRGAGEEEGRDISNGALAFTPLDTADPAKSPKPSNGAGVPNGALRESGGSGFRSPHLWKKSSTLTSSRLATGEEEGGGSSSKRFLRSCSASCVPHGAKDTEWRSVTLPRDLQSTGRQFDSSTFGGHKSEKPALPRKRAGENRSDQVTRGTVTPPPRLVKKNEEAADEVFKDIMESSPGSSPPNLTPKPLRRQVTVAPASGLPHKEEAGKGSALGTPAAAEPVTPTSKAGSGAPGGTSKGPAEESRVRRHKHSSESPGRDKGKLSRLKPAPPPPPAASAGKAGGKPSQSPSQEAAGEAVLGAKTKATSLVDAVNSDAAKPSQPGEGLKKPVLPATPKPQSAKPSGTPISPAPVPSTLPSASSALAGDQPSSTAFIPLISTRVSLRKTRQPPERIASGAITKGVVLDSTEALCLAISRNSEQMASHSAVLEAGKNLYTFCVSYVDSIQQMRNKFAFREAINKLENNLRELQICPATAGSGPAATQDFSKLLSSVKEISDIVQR
Target sequence (Q13671 whole entry, looked up): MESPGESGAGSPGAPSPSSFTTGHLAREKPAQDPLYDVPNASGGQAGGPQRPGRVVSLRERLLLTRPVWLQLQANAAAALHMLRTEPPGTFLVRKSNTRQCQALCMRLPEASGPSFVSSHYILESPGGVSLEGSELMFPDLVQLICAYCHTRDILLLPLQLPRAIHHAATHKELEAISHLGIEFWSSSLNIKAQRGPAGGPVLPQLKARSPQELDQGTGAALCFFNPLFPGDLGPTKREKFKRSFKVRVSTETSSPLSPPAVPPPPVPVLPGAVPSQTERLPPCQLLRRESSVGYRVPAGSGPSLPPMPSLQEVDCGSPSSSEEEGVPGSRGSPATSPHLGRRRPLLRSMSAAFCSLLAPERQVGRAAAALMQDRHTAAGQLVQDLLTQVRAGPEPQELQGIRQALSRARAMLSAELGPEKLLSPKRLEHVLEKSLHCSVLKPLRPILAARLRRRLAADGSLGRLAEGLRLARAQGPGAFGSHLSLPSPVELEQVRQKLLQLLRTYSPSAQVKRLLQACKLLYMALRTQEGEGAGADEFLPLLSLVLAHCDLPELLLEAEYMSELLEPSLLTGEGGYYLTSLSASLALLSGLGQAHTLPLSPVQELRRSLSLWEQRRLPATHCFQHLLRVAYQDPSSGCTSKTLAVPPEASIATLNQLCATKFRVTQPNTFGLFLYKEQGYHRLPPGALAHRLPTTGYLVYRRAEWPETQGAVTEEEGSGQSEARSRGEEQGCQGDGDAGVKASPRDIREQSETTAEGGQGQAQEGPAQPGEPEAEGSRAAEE
eLon inh: inhibitors of E. coli Lon protease, primary screen, biochemical, fluorescence polarization; P0A9M0; purified E. coli Lon protease; inhibition, % at 7.94 µM; 360,000 compounds, 0.42% hits; in the data active = inhibition above about 13%, passing the limit was not always enough;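 also: 0% = enzyme with probe and DMSO and 100% = no enzyme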
PAFAH1B2 inh: PAFAH1B2 enzyme inhibitors, primary screen, biochemical, fluorescence polarization, human; Platelet-activating factor acetylhydrolase IB subunit alpha2 (Homo sapiens), P68402; inhibition, % at 3.39 µM; AID 492953, 2010; 340,000 compounds, 1.2% hits; recombinant PAFAH1B2, FP-rhodamine activity probe;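 active = inhibition above the mean of all tested compounds plus 3 SD, cut at about 24% in these data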;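 also: 0% = enzyme with DMSO and 100% = wells lacking PAFAH1B2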
PAFAH1B3 inh: PAFAH1B3 enzyme inhibitors, primary screen, biochemical, fluorescence polarization, human | recombinant PAFAH1B3, FP-rhodamine probe | Platelet-activating factor acetylhydrolase IB subunit alpha1 (Homo sapiens), Q15102 | 340,000 compounds, 0.28% hits | inhibition, % at 3.39 µM;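 active = inhibition above the screen-wide average of all tested compounds plus 3 SD, cut at about 25% in these data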;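 also: 0% = enzyme with DMSO only and 100% = wells lacking PAFAH1B3 protein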
pPAFAH inh: pPAFAH enzyme inhibitors, primary screen, biochemical, fluorescence polarization, human; Platelet-activating factor acetylhydrolase (Homo sapiens), Q13093; recombinant pPAFAH, FP-rhodamine probe fluorescence polarization; inhibition, % at 3.39 µM; 330,000 compounds, 1.5% hits; AID 463082, 2010;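 active = inhibition above the mean inhibition across the screen plus 3 SD, cut at about 25% in these data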;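 also: inhibitors block binding of the rhodamine activity-based probe so polarization drops; 0% = enzyme with DMSO and 100% = wells lacking pPAFAH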
PAFAH2 FP inh: PAFAH2 enzyme inhibitors, primary screen, biochemical, fluorescence polarization, human | AID 492956, 2010 | inhibition, % at 3.39 µM | Platelet-activating factor acetylhydrolase 2, cytoplasmic (Homo sapiens), Q99487 | recombinant PAFAH2, FP-rhodamine activity probe | 340,000 compounds, 0.99% hits;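 active = inhibition above the mean over all tested compounds plus 3 SD, cut at about 30% in these data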;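 also: inhibitors block probe labeling of enzyme so polarization drops; 0% = enzyme with DMSO and 100% = wells lacking PAFAH2 protein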
PAFAH2 FP conf: PAFAH2 enzyme inhibitors, confirmation, biochemical, fluorescence polarization, human. shares compounds with PAFAH2 FP inh. recombinant PAFAH2, FP-rhodamine activity probe. inhibition, % at 3.39 µM. 2,300 compounds, 65% hits;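 active = mean inhibition over three repeats above a set limit taken from the earlier primary screen, cut at about 30% in these data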;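 also: inhibitor blocks binding of rhodamine activity probe so polarization falls; 0% = enzyme with DMSO and 100% = wells lacking PAFAH2 protein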
Active calls of the source: *; . = not tested or not shown. The list is not random: actives were taken first. Their share in the collection is about 3.1%.

SMILES | Rin1-Abl PPI inh | eLon inh | PAFAH1B2 inh | PAFAH1B3 inh | pPAFAH inh | PAFAH2 FP inh | PAFAH2 FP conf
CSCCC(NC(=O)c1ccc([N+](=O)[O-])cc1Cl)C(=O)OCC(=O)NC1CCCC(C)C1C (configuration not stated) | 5 | 0 | 8 | -1 | 5 | 33* | 21
O=C(Nc1nnc(CCc2ccccc2)s1)c1ccc(F)cc1 | 2 | -4 | 4 | -3 | -2 | 1 | .
CC(C)(C)NC(=O)COC(=O)c1ccc(NC(=O)CC#N)cc1 | -3 | -3 | 4 | 2 | 7 | 67* | 53*
CN(C)c1ccc(C(=O)OCC(=O)Nc2ccc(N3CCOCC3)cc2)cc1 | -1 | -5 | 2 | 10 | 4 | 49* | 35*
O=C(COC(=O)/C=C/c1ccc(S(=O)(=O)N2CCOCC2)cc1)NCc1ccc(F)cc1 | 0 | 4 | 2 | 21 | 9 | 39* | 34*
O=C(COC(=O)/C=C/c1ccccc1)Nc1ccccc1Br | -1 | 4 | 3 | -3 | 9 | 64* | 54*
Cn1c(N)c(C(=O)CSc2n[nH]c(-c3ccccc3)n2)c(=O)n(C)c1=O | 0 | -1 | -2 | 14 | 0 | -7 | .
COc1ccc(C(=O)OCC2CC(c3ccccc3)N(C)O2)cc1 (configuration not stated) | -3 | 4 | 3 | 13 | 11 | 56* | 45*
CCc1cccc(NC(=O)COC(=O)/C=C/c2cccs2)c1 | 1 | 5 | 3 | 1 | 17 | 73* | 78*
COCCOc1ccc(C(F)(F)F)cc1NC(=O)COC(=O)C12CC3CC(CC(O)(C3)C1)C2 | -1 | 5 | 10 | 8 | 3 | 3 | .
Cc1ccc(N2CCN(Cc3ccccc3)CC2=O)c(C)c1 | 1 | -4 | 0 | 12 | 1 | 0 | .
COc1cccc(/C=C/C(=O)OCC(=O)NC2CCCCCCC2)c1 | 7 | -3 | 7 | 1 | 14 | 96* | 82*
COc1ccc(Oc2nnc(-c3ccc(C)cc3)c3ccccc23)cc1 | -2 | -2 | -4 | 3 | -1 | 1 | .
CCc1nc2c(OCc3ccc(Cl)cc3Cl)cccn2c1N(C=O)Cc1ccc(OC)cc1 | -4 | 4 | . | . | . | . | .
O=C(COc1ccc(Cl)cc1)N(Cc1ccc(F)cc1)C1CCS(=O)(=O)C1 (configuration not stated) | 4 | 6 | 6 | 7 | 0 | 3 | .
O=C(/C=C/c1ccc([N+](=O)[O-])cc1)OCC(=O)N1CCCC1 | -1 | 15 | 3 | -2 | 4 | -5 | .
COc1ccc(/C=C/C(=O)OCC(=O)NCCC2=CCCCC2)cc1 | 2 | 1 | 4 | 11 | 10 | 65* | 53*
COc1ccc(CC(=O)Oc2ccc(C)cc2C)cc1 | 0 | -4 | 2 | 9 | 7 | 1 | .
O=C(COC(=O)/C=C/c1ccco1)Nc1ccc(F)cc1Cl | 2 | -9 | 6 | 2 | 1 | 63* | 46*
Nc1ccc(CNC(=O)OCC2c3ccccc3-c3ccccc32)cc1 | 1 | -4 | 3 | 8 | 2 | 0 | .
O=C(COC(=O)C1C2CC3OC(=O)C1C3C2)Nc1ccc(Br)cc1 (configuration not stated) | -1 | -21 | -3 | 0 | 2 | 79* | 71*
CCCCCCCc1nc2nc(C)c(Br)c(=O)n2[nH]1 | -2 | -2 | 13 | 10 | 20 | 38* | 35*
COc1ccc(/C=C/C(=O)OCC(=O)Nc2c(C)cccc2C)cc1 | 2 | -6 | 6 | 5 | 7 | 63* | 65*
O=C(COC(=O)c1n[nH]c2ccccc12)Nc1ccccc1 | 3 | -11 | 1 | 6 | 0 | 76* | 67*
COc1ccc(CCN(C)C(=O)C2CCCN(C3CCN(Cc4ccccc4)CC3)C2)cc1OC (configuration not stated) | -2 | 5 | 4 | 4 | 5 | 2 | .
NC(=O)c1sc2nc3c(c(-c4ccco4)c2c1N)CCC3 | -5 | -6 | 9 | 24 | 20 | 44* | 7
CCOC(=O)C1CCCN(C(=O)c2ccc(F)c(Cl)c2)CC1 (configuration not stated) | -3 | -5 | . | . | . | . | .
